Screening data from PubChem BioAssay.
Hits are enriched below; roughly 2.1% of the tested compounds scored in any of these assays.
HNF4A DNA FP: change in binding of human HNF4 alpha to DNA; P41235; HNF4a-FITC DNA binding, fluorescence polarization, 1 h; activity change, % at 10 µM; hit rate 0.3% among 360,000; AID 1224865; in the data active = activity change above about 30%, passing the limit was not always enough
Myeloid diff MLP: promotes myeloid progenitor differentiation. hit rate 1% among 360,000. calls only at 10 µM. AID 624256. ER-HoxA9 myeloid progenitors, lysozyme-GFP differentiation, flow cytometry;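 active = normalized GFP-positive differentiation at or above the plate's own cutoff, the solvent-only control mean plus 3 SD; inconclusive = no clear call, values can overlap the other calls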;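 note: cells exposed to compound for four days before flow analysis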
Rpn11 inh: inhibitors of human proteasome Rpn11; O00487; human 26S proteasome, Ub4-pepOG fluorescence polarization; 20S core pre-blocked with epoxomicin; inhibition, % at 20 µM; hit rate 0.59% among 360,000;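 active = inhibition at 20 µM, scaled to each plate's controls, above about 33%, limit read from the data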
Target sequence (O00487 whole entry, looked up): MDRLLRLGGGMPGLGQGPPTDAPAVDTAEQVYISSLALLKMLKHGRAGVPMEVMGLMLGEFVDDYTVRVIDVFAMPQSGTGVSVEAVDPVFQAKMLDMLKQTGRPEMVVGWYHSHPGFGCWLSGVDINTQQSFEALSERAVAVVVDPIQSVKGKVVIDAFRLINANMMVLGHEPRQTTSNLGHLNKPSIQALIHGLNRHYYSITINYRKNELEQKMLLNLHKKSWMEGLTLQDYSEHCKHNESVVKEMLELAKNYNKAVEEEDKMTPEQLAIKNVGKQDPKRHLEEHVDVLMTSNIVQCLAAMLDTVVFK
TPT1 inh: blocks Candida albicans tRNA 2'-phosphotransferase; recombinant caTPT1, FP RNA substrate dephosphorylation; inhibition, % at 5 µM; hit rate 0.81% among 300,000;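 active = inhibition above the mean of all tested compounds plus 3 SD, set per screening campaign, cut at about 24% in these data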;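 note: plate controls were DMSO alone for no effect and ferristatin control at 100 nM for full effect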
caTPT1 confirm: TPT1 (C. albicans) inhibition, confirmation; shares compounds with TPT1 inh; recombinant caTPT1, fluorescence polarization, RNase T1 coupled; inhibition, % at 5 µM; hit rate 74% among 2,400; AID 2149;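 active = inhibition above the primary screen limit, the mean inhibition of all tested compounds plus 3 SD, cut at about 25% in these data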
RNase T1 inh: RNase T1 inhibition in TPT1 counter-screen; RNase T1 cleavage, fluorescence polarization, 1536-well; hit rate 83% among 2,400; inhibition, % at 5 µM; AID 2153; shares compounds with TPT1 inh;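 active = inhibition above the solvent-only control well mean plus 3 SD, limit set per screening run, cut at about 23% in these data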;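 note: plate controls were DMSO wells with enzyme for no effect and wells without RNase T1 for full effect; inhibitors block cleavage so intact labeled substrate keeps polarization high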
Target sequence (P00651 whole entry, looked up): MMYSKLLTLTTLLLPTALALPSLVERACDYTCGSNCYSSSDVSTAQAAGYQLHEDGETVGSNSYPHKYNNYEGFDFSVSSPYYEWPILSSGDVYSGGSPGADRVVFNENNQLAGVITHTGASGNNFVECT
* = called active by the depositor; i = inactive; ? = inconclusive; . = no result shown; + = active, no number.

SMILES | HNF4A DNA FP | Myeloid diff MLP | Rpn11 inh | TPT1 inh | caTPT1 confirm | RNase T1 inh
CCCCCCc1cc2cc(-c3nnc(-c4cc(OC)c(OC)c(OC)c4)o3)c(=O)oc2cc1O | . | . | . | 118* | 130* | 121*
CN(C)CCCN(C(=O)c1ccc(Br)s1)c1nc2cc3c(cc2s1)OCCO3 | 1 | i | -3 | 31* | 28* | 30*
Cc1cccc(NC(=O)CNC(=O)Cn2cc(C(F)(F)F)cc(Cl)c2=O)c1C | 2 | i | -1 | . | . | .
O=C(O)C(c1ccccc1)N1C(=O)/C(=C\c2ccc(-c3ccccc3Cl)o2)SC1=S (configuration not stated) | 62 | i | . | 124* | 128* | 130*
COc1cc(/C=C/c2nc3ccccc3c(=O)[nH]2)ccc1O | 6 | i | 6 | . | . | .
COc1cccc(N=CC2=C(O)CC(C)(C)CC2=O)c1 | 3 | i | 2 | -2 | . | .
COc1ccc(C2=NNC(c3cc(Cl)cc4c3OCOC4)C2)c(O)c1 (configuration not stated) | . | . | . | 37* | 19 | 28*
COc1ccc(-n2c(C)cc(/C=C3/SC(=S)N(C)C3=O)c2C)cc1 | 52* | + | . | 28* | 63* | 75*
CC(C)Sc1cc(Cl)nc(NC(=O)Nc2ccccc2)n1 | 3 | i | -14 | -1 | . | .
CN1/C(=C/C2CC(=O)N(c3ccc([N+](=O)[O-])cc3)C2=O)C(C)(C)c2ccccc21 (configuration not stated) | 1 | i | 14 | 25* | 14 | 20
COc1ccccc1-c1ccc(/C=C2\C=CC(=O)O2)o1 | 94 | i | . | 114* | 117* | 113*
N=C1S/C(=C\c2ccccc2F)C(=O)N1c1ccc(F)cc1 | -2 | i | 10 | 3 | . | .
CCCSc1nnc(CSc2nc(C)cc(C)n2)n1C | -2 | i | 0 | 4 | . | .
Cc1csc(NC(=O)c2sc3nc(-c4cccs4)ccc3c2N)n1 | . | . | . | 27* | 26* | 41*
Cc1ccc(/C=c2\sc3nc(-c4ccco4)nn3c2=O)o1 | -34 | i | . | 11 | . | .
COc1ccc(-n2c(=O)c(CCC(=O)N3CCN(c4cccc(OC)c4)CC3)nc3ccccc32)cc1 | 5 | i | 2 | . | . | .
CN(C)S(=O)(=O)c1ccc(NC(=O)CN2CCCc3ccccc32)cc1 | 20 | i | . | 51* | 42* | 54*
CC(=O)Nc1nc2cc([N+](=O)[O-])ccc2s1 | 0 | i | 14 | . | . | .
COc1ccc2c(Cl)c(C(=O)N/N=C3\CCCC(=O)C3)sc2c1 | 165 | + | . | 97* | 121* | 115*
Cc1ccccc1Nc1nc(Cl)nc(NC(C)(C)C)n1 | -1 | i | 3 | . | . | .
Cc1ccc(S(=O)(=O)NCCN=C(CN2CCCC2)NS(=O)(=O)c2ccc(C)cc2)cc1 | 1 | i | -1 | -3 | . | .
CN1C(=O)C2(C(C#N)=C(N)Oc3c2oc(CO)cc3=O)c2ccccc21 (configuration not stated) | -2 | i | -2 | -3 | . | .
COc1ccc(C(=O)Nc2ccc(NC(=O)c3ccco3)cc2)cc1 | 0 | i | -2 | -3 | . | .
Cc1ccc(C=C2C=C(c3ccccc3)OC2=O)cc1 | -1 | i | 10 | . | . | .
CN(C)c1ccc(/C=C2\C(=N)N3N=C(CC(=O)N4CCCCC4)SC3=NC2=O)cc1 | 135 | + | . | 122* | 140* | 148*
SMILES | HNF4A DNA FP | Myeloid diff MLP | Rpn11 inh | TPT1 inh | caTPT1 confirm | RNase T1 inh
Cc1ccc(CNC(=O)C2CC(=O)N(c3ccc(OCC(=O)N4CCCC4)cc3)C2)cc1 (configuration not stated) | 2 | i | 1 | 31* | 5 | 10
CCOC(=O)C1=C(C)NC(=O)NC1c1ccc(NC(C)=O)cc1 (configuration not stated) | 6 | i | 4 | 2 | . | .
O=C(CNCc1ccccc1)Nc1ccc(Cl)cc1 | 3 | i | -6 | -2 | . | .
COc1ccc(C(=O)c2c(N)sc3c2CCN(C)C3)cc1 | -13 | i | 1 | 42* | 40* | 48*
CN(C)c1ccc(/C=c2\sc3n(c2=O)CCCN=3)cc1 | 26 | i | . | 103* | 42* | 59*
CCN(CC)c1ccc(/C=C2\SC(=O)N(C(C)C)C2=O)o1 | 81 | ? | . | 178* | 172* | 157*
CCOC(=O)Oc1c(OC)cc(C(=O)O[C@@H]2C[C@@H]3CN4CCc5c([nH]c6cc(OC)ccc56)[C@H]4C[C@@H]3[C@H](C(=O)OC)[C@H]2OC)cc1OC | 32 | ? | 40 | 45* | 42* | 53*
Cc1ccc(-c2nc(Nc3cccc(C)c3)sc2CC(=O)O)cc1 | 5 | i | 24 | 11 | . | .
CCC(=O)N1CCN(c2ccccc2NC(=S)NC(=O)c2cccc([N+](=O)[O-])c2)CC1 | 2 | i | -1 | 39* | 5 | 5
Cc1oc(C)c2c(=O)ccc3c(c12)OC(N)=C(C#N)C3c1ccc(F)cc1 (configuration not stated) | 18 | + | . | 31* | 17 | 28*
COCCN(C(=O)COC(=O)c1ccc(Cl)nc1)c1c(N)n(Cc2ccccc2)c(=O)[nH]c1=O | 0 | i | 1 | 0 | . | .
CC(=O)Nc1ccc(S(=O)(=O)Nc2nc3ccccc3nc2Nc2ccc(N)cc2)cc1 | 40 | i | . | 77* | 62* | 69*
COc1ccc(-c2cc(C(F)(F)F)c3c(n2)sc2c(O)cc(=O)[nH]c23)c(OC)c1 | 90 | i | . | 69* | 82* | 85*
CC1(c2nnc(-c3ccc(F)cc3)o2)CC(c2ccc([N+](=O)[O-])cc2)=NO1 (configuration not stated) | -4 | i | 4 | -2 | . | .
C=CC#CC[N+]1(CC#Cc2ccccc2)CCOCC1 | 189 | i | 139* | . | . | .
Cc1ccc(OCC(=O)Nc2ccc3c(c2)C(=O)NC3=O)cc1 | -1 | i | -22 | 5 | . | .
Cc1cc(=O)oc(C)c1C(=O)Nc1ccc2ncccc2c1 | -42 | i | -42 | 25* | 35* | 45*
Cc1cccc(N2CCN(C(=O)c3ccc4c(c3)NC(=O)C(CSCc3cccc(F)c3)N4)CC2)c1C (configuration not stated) | . | . | . | 134* | 131* | 125*
O=C(NCCN1CCCC1)c1ccc(Cn2c(=S)[nH]c3cc4c(cc3c2=O)OCO4)cc1 | 10 | i | 19 | -4 | . | .
O=C(C[C@H]1C=C[C@@H](NS(=O)(=O)c2ccccc2)[C@@H](CO)O1)NCc1ccc(Cl)c(Cl)c1 | 0 | i | . | . | . | .
Cc1ccc(N/C=C/C(=O)c2ccco2)c(O)c1 | 9 | i | 39 | 29* | 46* | 55*
CN1/C(=C\C=C(/C#N)C(=O)Nc2ccccc2F)C(C)(C)c2ccccc21 | 102 | i | . | 123* | 95* | 93*
